Vaccinia mCherry: vaccinia inhibition (mCherry reporter); Vaccinia virus mCherry reporter infection, fluorescence; Potency, µM (titrated, usually from 36.5 µM), for inactives: at the highest dose activity change, negative = inhibition, usual class: inhibitors; 310,000 tested, 0.63% active; calls by dose curve; tested in A549 cells; note: potency is the fitted concentration of half-maximal effect; nearly all actives have a fitted effect of over 35% in size
HCMV inh: human cytomegalovirus inhibition; 410,000 tested, 4.5% active; AID 1259415; activity change, negative = inhibition, % at 57.5 µM; HFF cells, HCMV-luciferase reporter, 72 h; stronger effect = lower value; in the data active = activity change below about -60%; inconclusive = no clear call, values can overlap the other calls; inactive = above about -39%
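Human foreskin fibroblasts infected with luciferase-reporter HCMV at MOI 1 PFU/cell, compounds at two doses. Luciferase measured 72 h post infection; normalized to buffer-only basal and Salinomycin (10uM) controls.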
Marburg entry inh: Marburg virus entry inhibition. Marburg virus pseudotyped entry inhibition, cell reporter. Potency, µM (titrated, usually from 37.8 µM), without a hit: at the top dose activity change, negative = inhibition, most hits filed as inhibitors. 300,000 tested, 1.8% active. AID 540276; calls by dose curve; tested in HEK293 cells; note: potency is the fitted concentration of half-maximal effect
VACV Venus inh: vaccinia inhibition (Venus reporter). Potency, µM (highest dose often 36.5 µM), for inactives: at the top dose activity change, negative = inhibition, usual class: inhibitors. Vaccinia virus Venus reporter expression, fluorescence. AID 720580. 330,000 tested, 0.46% active; calls by dose curve; tested in A549 cells; note: potency is the fitted concentration of half-maximal effect; nearly all actives have a fitted effect of over 30% in size
FMDV antiviral: foot and mouth disease virus antiviral activity; FMDV antiviral cell-based qHTS; Potency, µM (highest dose often 57.9 µM), without a hit: at the top dose activity change, negative = inhibition, usual class: inhibitors; 410,000 tested, 1.2% active; AID 1159524; calls by dose curve; tested in HEK293T cells; note: read-out not given here; potency is the fitted concentration of half-maximal effect; nearly all actives have a fitted effect of over 45% in size
Lassa entry inh: blocks Lassa virus binding to or entry into cells. Lassa virus pseudotype entry inhibition, cell reporter. Potency, µM (titrated, usually from 37.9 µM), inactives show top-dose activity change, negative = inhibition, actives largely listed as inhibitors. 300,000 tested, 1.2% active. AID 540256; calls by dose curve; tested in HEK293 cells; note: potency is the fitted concentration of half-maximal effect; nearly all actives have a fitted effect of over 50% in size
Active calls of the source: *; i = inactive; ? = inconclusive; / = not tested or not shown; + = active, no number; ! = not active in a repeat; [ ] = dose if it differs, or a comment. Hits are enriched below; roughly 6.5% of the tested compounds scored in any of these assays. % is set by controls: 0 for no effect and ±100 for the full control effect.

SMILES | Vaccinia mCherry | HCMV inh | Marburg entry inh | VACV Venus inh | FMDV antiviral | Lassa entry inh
CCC(=O)Nc1ccc(SC#N)cc1C | i | 6.9 | -13.8% | -14.5% | / | -18.7%
CC(C)c1ccc(NC(=O)c2csnn2)cc1 | / | 85.4 | ? | / | -2.2% | 9.2µM*
Cc1ccc(S(=O)(=O)N2CCN(c3nc(-c4ccnnc4)nc4ccccc34)CC2)cc1 | i | / | / | -12.0% | / | /
O=C1c2ccccc2NC(c2cc(Br)c3c(c2)OCO3)N1Cc1ccco1 (configuration not stated) | -22.7% | / | / | -6.2% | / | /
CCOC(=O)C1=C(C)NC(C)=C(C(=O)OCC)C1c1c(F)c(F)c(F)c(F)c1F | / | / | ? | / | / | 16.4µM*
CC(=O)c1ccc(F)c(-c2cc(C)cc3c2OC(CNC(=O)c2cnc4ccccn4c2=O)C3)c1 (configuration not stated) | ? | / | / | ? | 16.2% | /
COc1ccc(N(CC(=O)NCc2ccc(C)cc2)S(=O)(=O)c2c(C)[nH]c(=O)[nH]c2=O)cc1 | -3.7% | +! | 8.1%[46.1 µM] | 3.9% | -13.1% | 12.1%[46.1 µM]
CSc1ccc2c(c1)C(N1CCN(C)CC1)Cc1ccccc1S2 (configuration not stated) | ? | -75.2*! | 6.31µM* | ? | ? | 18.3µM*
N#CC(C(=O)OC1CCCCC1)c1nc2ccccc2nc1N1CCOCC1 (configuration not stated) | -5.9% | -77.6* | 7.4% | 3.3% | 0.0% | -10.0%
Cc1nc(C#N)nc(Oc2ccccc2)c1Cl | -27.3% | / | / | -18.9% | / | /
CCCN1CCN(C(=S)Nc2ccccc2C(F)(F)F)CC1 | -29.4% | -82.9* | ? | ? | -19.3% | -19.1%
C=CCn1cccc(/C=C/C(=O)c2ccc(C(C)(C)C)cc2)c1=S | ? | 8.1 | ? | ? | 25.1µM* | 16.4µM*
COc1ccc(S(=O)(=O)N2CCN=C2SCc2cccc(C)c2)cc1 | -0.4% | -74.7* | ? | -14.2% | ? | ?
CCNC(=O)OC1CNC(C#Cc2cc3ncnc(Nc4ccc(OCc5cccc(F)c5)c(Cl)c4)c3s2)C1 (configuration not stated) | / | / | / | / | / | 7.91µM*
NC(=O)NC(=O)C(c1ccccc1)N1CCN(S(=O)(=O)Cc2ccccc2)CC1 (configuration not stated) | -2.3% | -87.6* | 0.0% | -5.3% | -0.7% | -1.8%
C=CCNc1ncnc2c1ncn2C1OC(CO)C(O)C1O (configuration not stated) | ? | -16.2 | 14.1µM* | ? | -14.2% | ?
CN(Cc1ccccc1)C(=O)[C@H](Cc1ccc2ccccc2c1)NC(=O)[C@@H]1C[C@@H](O)CN1C(=O)c1cn(C)c2ccccc12 | / | / | / | / | 28.0% | /
COc1ccc2nc(N=Nc3ccc(O)c4ccccc34)sc2c1 | i | -75.7* | ? | -18.3% | -0.1% | ?
Cn1nc(C(F)(F)F)c(/C=N/OC(=O)c2ccccc2Cl)c1SCc1ccc(Cl)cc1 | / | ? | ? | / | -23.2% | ?
CC(C)c1ccc(C(=O)Nc2ccc(N3CCOCC3)cc2)cc1 | ? | -66.0* | ? | ? | -19.3% | -23.9%
CN(C)c1ccc(/C=C2\SC(=O)N(CCc3nnc(N)s3)C2=O)cc1 | -6.9% | ? | 1.12µM* | 30.8% | -59.7% | ?
COc1ccc(CNc2cc([N+](=O)[O-])ccc2OC)cc1 | i | -74.1* | -3.0% | -6.1% | / | -0.6%
Cc1ccc(C)c(N2CCN(C(=O)Cn3cnc4onc(-c5ccc(F)cc5)c4c3=O)CC2)c1 | 0.2% | 18.3 | / | -0.2% | 0.0% | 12.2%[46.1 µM]
CCc1ccc2c(c1)NC(c1ccc(F)cc1)=NC(c1ccncc1)=N2 | -14.0% | 6.4 | 3.1%[46.1 µM] | -7.2% | -25.8% | 4.5%[46.1 µM]
COC(=O)c1nnc(SC)nc1C(=O)OC | / | / | -5.3%[14.2 µM] | / | / | /
SMILES | Vaccinia mCherry | HCMV inh | Marburg entry inh | VACV Venus inh | FMDV antiviral | Lassa entry inh
CN(C)S(=O)(=O)c1cccc(NC(=O)CSc2cccc3cccnc23)c1 | ? | -100.7* | ? | ? | 58.9% | -20.1%
CC1(C)CC(=O)C=C(NC2=CC3OC(c4ccccc4)OCC3OC2=O)C1 (configuration not stated) | ? | -7.7 | 14.1µM* | ? | 8.91µM* | ?
COC[C@H]1O[C@H](c2ccccc2)C=C[C@H]1OCc1cccc(Br)c1 | / | / | -14.9%[14.2 µM] | / | / | /
CCOc1ccc(S(=O)(=O)NCCC(=O)N2CCN(c3ccccc3O)CC2)cc1 | -17.1% | -17.8 | -15.3% | ? | -21.8% | -18.0%
COc1ccc(NC(=S)NC2CCCCCC2)c(OC)c1 | -22.2% | -77.2* | 20.6% | -4.2% | -0.2% | -1.9%
CCOc1cccc2sc(Nc3nc4ccc(NC(C)=O)cc4s3)nc12 | -26.2% | -89.6* | 10.3µM* | ? | 0.0% | ?
CN(CCc1ccccc1)C(=O)c1ccc(NC(=O)Cc2ccc(NC(=O)C3CCCN(C(=O)CCc4ccccc4)C3)cc2)cc1 (configuration not stated) | ? | -70.8* | / | ? | ? | /
O=C(CN1CCN(c2ccccc2)CC1)N1N=CCC1c1ccccc1 (configuration not stated) | / | -7.2 | -1.7% | -11.1% | -4.2% | 5.3%
COc1ccc(C(=O)c2sc(Nc3ccccc3)nc2N)cc1 | i | -61.1*! | / | ? | 50.7% | ?
NC(N)=Nc1nc2cc([N+](=O)[O-])ccc2o1 | / | -70.8* | / | / | 28.2% | /
Cc1ccc(-n2c(SCC(=O)N/N=C/c3c(C)nn(-c4ccccc4)c3C)nc3ccccc3c2=O)cc1 | ? | -62.8* | ? | -14.3% | 0.0% | -21.8%
C/C(=N\NC(=O)c1ccc(Cl)c(Cl)c1)c1ccc(Br)s1 | -19.7% | -83.3* | ? | -13.2% | -11.7% | ?
Cc1cccc(COC[C@H](Cc2ccccc2)N2CCN(C(=O)c3cccc(Cl)c3)CCC2=O)c1 | -11.0% | 5.2 | / | -11.3% | -17.0% | /
Cc1ccc(Sc2c(C)nn(C(=O)COc3ccccc3)c2C)cc1 | i | -3.0 | 7.2%[46.1 µM] | -7.7% | 5.1% | -28.6%[46.1 µM]
CC(=O)Nc1cccc(NC(=O)Cc2csc(COc3cccc(C)c3)n2)c1 | -22.3% | 1.2 | -13.4%[46.1 µM] | -26.0% | -25.0% | 5.4%[46.1 µM]
O=C(NCc1ccccc1Cl)c1ccc(NC(=O)N2CCSc3ncccc32)cc1 | -4.9% | + | / | -8.4% | -4.4% | 4.0%[46.1 µM]
CCOC(=O)N1CCN(S(=O)(=O)c2ccc(C(=O)Nc3sc4c(c3C(=O)OC)CCN(C)C4)cc2)CC1 | -4.8% | -61.8* | ? | ? | -12.0% | -10.4%[46.1 µM]
CCc1nnc(SCc2cccc(F)c2)c2cc3sc(C)cc3n12 | i | ? | / | -13.6% | -4.2% | -22.3%[46.1 µM]
